According to PubChem BioAssay (NCI):
“And” between values parts separate entries of the source, which are not always exact repeats. Equal values may be shown once. The panel holds about 79,000 compounds, 15% with a hit somewhere; the sample as a whole holds those more often. A structure can be active in one record and inactive in another. The source made the active and inactive calls. Cut-off read from the data, not from the text of the source: active = growth inhibition above about 70%; inactive = the rest.

Experiments:
[1] = NCI Yeast Anticancer Drug Screen. Data for the rad50 strain (AID 155);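 note: 0% = growth of vehicle-only cultures of the same strain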; conditions: S. cerevisiae rad50 strain growth inhibition, stronger effect = higher value
How it was run: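 Vehicle-treated cultures provide the reference for the growth inhibition reported for compound-exposed, repair-deficient yeast.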

[2] = NCI Yeast Anticancer Drug Screen. Data for the mec2-1 strain (AID 157); conditions: S. cerevisiae mec2-1 strain, stronger effect = higher value
How it was run: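 mec2-1 yeast strain, carrying an alteration in DNA damage repair or cell cycle control, was exposed to compounds; growth inhibition was measured relative to vehicle-treated controls.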

[3] = NCI Yeast Anticancer Drug Screen. Data for the sgs1 mgt1 strain (AID 161);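 note: 0% = growth of cultures given vehicle only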; conditions: S. cerevisiae sgs1 mgt1 strain, stronger effect = higher value
How it was run: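 Yeast cells carrying a defined DNA-repair defect were exposed to test compounds. Growth inhibition was measured relative to vehicle-treated controls.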

[4] = NCI Yeast Anticancer Drug Screen. Data for the cln2 rad14 strain (AID 165);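 note: 0% = growth equal to vehicle treated cultures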; conditions: S. cerevisiae cln2 rad14 strain, stronger effect = higher value
How it was run: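 Yeast carrying cln2 and rad14 alterations (cell cycle control and DNA damage repair) were exposed to compounds. Growth inhibition was measured against vehicle-treated controls.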

[5] = NCI Yeast Anticancer Drug Screen. Data for the bub3 strain (AID 167); conditions: S. cerevisiae bub3 mutant strain, stronger effect = higher value
How it was run: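 Mutant yeast screening strain plus compound; vehicle-treated cultures serve as the 0% inhibition reference.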

[6] = NCI Yeast Anticancer Drug Screen. Data for the wt2 strain (AID 169); conditions: S. cerevisiae wt2 strain growth inhibition, stronger effect = higher value
How it was run: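 Yeast cells were exposed to test compounds, and growth inhibition was measured relative to vehicle-treated controls.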

[7] = NCI Yeast Anticancer Drug Screen. Data for the mlh1 rad18 strain (AID 175); conditions: S. cerevisiae mlh1 rad18 strain growth inhibition, stronger effect = higher value
How it was run: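 Growth inhibition of the yeast strain was measured after compound exposure and expressed relative to vehicle-treated controls. The strain carries defined defects in DNA damage repair.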

[8] = at 5.0 µM (retest, dose inferred, filed as 0.5)
[9] = at 50.0 µM (retest, dose inferred, filed as 5.0)

Measured: growth inhibition

CCCCCC(C)c1ccc(O)c(C)c1 (stereo not given)
active: [1]; [9] 94% | [1]; at 50.0 µM 81.7% | [2]; [9] 95% | [4]; [9] 75% | [5]; at 50.0 µM 86.1% | [6]; at 100.0 µM 99% | [7]; [9] 99% | [7]; at 50.0 µM 72.5%
inactive: [1]; [8] 49% | [2]; [8] 49% | [2]; at 50.0 µM 56.2% | [3]; [8] -10% | [3]; [9] 43% | [3]; at 50.0 µM 68.9% | [4]; [8] 41% | [4]; at 50.0 µM 61.7% | [5]; [8] 32% | [5]; [9] 55% | [6]; at 1.2 µM 4% | [6]; at 3.7 µM -2% | [6]; at 11.0 µM -6% | [6]; at 33.0 µM 0% | [7]; [8] 45%

CN(C)CCC(=O)c1cccc([N+](=O)[O-])c1
11.4% (inactive) and 96% (active): [3]; at 50.0 µM
4.1% (inactive) and 88.5% (active): [2]; at 50.0 µM
active: [1]; [9] 85% | [2]; [9] 87% | [3]; [9] 89% | [4]; [9] 71% | [5]; [9] 92%
39.3% (inactive) and 83.9% (active): [1]; at 50.0 µM
inactive: [1]; [8] 10% | [2]; [8] 13% | [3]; [8] 12% | [4]; [8] 7% | [4]; at 50.0 µM 31.4% and 34.9% | [5]; [8] 2%
14.5% (inactive) and 90.2% (active): [5]; at 50.0 µM

Cc1ccc(S(=O)(=O)NC2CCCCCCC2)cc1
active: [1]; [9] 96% | [1]; at 50.0 µM 77% | [2]; [9] 89% | [3]; at 50.0 µM 79% | [5]; [8] 97% | [5]; [9] 95% | [5]; at 50.0 µM 89.3% | [6]; at 100.0 µM 98% | [7]; [9] 99% | [7]; at 50.0 µM 82.8%
inactive: [1]; [8] 45% | [2]; [8] 30% | [2]; at 50.0 µM 64.2% | [3]; [8] 42% | [3]; [9] 16% | [4]; [8] 48% | [4]; [9] 46% | [4]; at 50.0 µM 60% | [6]; at 1.2 µM -4% | [6]; at 3.7 µM -17% | [6]; at 11.0 µM -23% | [6]; at 33.0 µM 23% | [7]; [8] 40%

Nc1cc2ccccc2cc1Br
active: [1]; [9] 73% | [1]; at 50.0 µM 81% | [3]; at 50.0 µM 71.8% | [5]; at 50.0 µM 74.7% | [6]; at 100.0 µM 97% | [7]; [9] 82%
inactive: [1]; [8] 43% | [2]; [8] 30% | [2]; [9] 62% | [2]; at 50.0 µM 42.9% | [3]; [8] 14% | [3]; [9] 26% | [4]; [8] 54% | [4]; [9] 44% | [4]; at 50.0 µM 41.6% | [5]; [8] 22% | [5]; [9] 52% | [6]; at 1.2 µM -13% | [6]; at 3.7 µM -17% | [6]; at 11.0 µM -17% | [6]; at 33.0 µM 12% | [7]; [8] 40% | [7]; at 50.0 µM 45%

c1ccc(-c2cnc(-c3ccc(-c4ncc(-c5ccccc5)o4)cc3)o2)cc1
active: [4]; at 50.0 µM 91%
inactive: [1]; [8] -13% | [1]; [9] -8% | [1]; at 50.0 µM -8.4% | [2]; [8] -6% | [2]; [9] -17% | [2]; at 50.0 µM -27.4% | [3]; [8] -23% | [3]; [9] -11% | [3]; at 50.0 µM -47.8% | [4]; [8] -11% | [4]; [9] -10% | [5]; [8] 0% | [5]; [9] 5% | [5]; at 50.0 µM -32.6%

CCOC(=O)c1c[nH]c2c(ccc3cccnc32)c1=O
85% (active) and 56% (inactive): [3]; [9]
inactive: [1]; [8] 10% and 5% | [1]; [9] 64% and 66% | [1]; at 50.0 µM 38% and 38.8% | [2]; [8] 7% and -15% | [2]; [9] 64% and 43% | [2]; at 50.0 µM 13.9% and 12.2% | [3]; [8] 8% and -1% | [3]; at 50.0 µM 10.8% and 52.7% | [4]; [8] 3% and -3% | [4]; [9] 43% and 41% | [4]; at 50.0 µM 26.9% and 24.3% | [5]; [8] -3% and 4% | [5]; [9] 48% and 43% | [5]; at 50.0 µM 18.4% and 6.8%

Cc1n(CC(C)C)c2c([n+]1C)C(=O)c1ccccc1C2=O
inactive: [1]; [8] 34% | [2]; [8] 44% | [3]; [8] 44% | [4]; [8] 21% | [5]; [8] 60% | [7]; [8] 68%
active: [1]; [9] 98% | [1]; at 50.0 µM 85% | [2]; [9] 99% | [2]; at 50.0 µM 90.4% | [3]; [9] 99% | [3]; at 50.0 µM 91% | [4]; [9] 95% | [4]; at 50.0 µM 89% | [5]; [9] 99% | [5]; at 50.0 µM 89.5% | [7]; [9] 98%

CC1(O)Cc2c(O)c3c(c(O)c2CC1O)C(=O)C=CC3=O (stereo not given)
active: [1]; at 50.0 µM 72.2% | [7]; [9] 70%
inactive: [1]; [8] 9% | [1]; [9] 51% | [2]; [8] 6% | [2]; [9] 46% | [2]; at 50.0 µM 69.2% | [3]; [8] 4% | [3]; [9] 43% | [3]; at 50.0 µM 26.5% | [4]; [8] 7% | [4]; [9] 37% | [4]; at 50.0 µM 14.9% | [5]; [8] 1% | [5]; [9] 56% | [5]; at 50.0 µM 24.2% | [7]; [8] 9%

CS(=O)(=O)OCCN(CCOS(C)(=O)=O)c1ccc(C=Nc2ccc(-c3csc(Cc4ccccc4)n3)cc2)c(Cl)c1
inactive: [1]; [8] 16% | [2]; [8] 7% | [3]; [8] -22% | [4]; [8] 7% | [5]; [8] -35% | [7]; [8] 15%
active: [1]; [9] 95% | [1]; at 50.0 µM 71.2% | [2]; [9] 93% | [2]; at 50.0 µM 76.6% | [3]; [9] 83% | [3]; at 50.0 µM 71% | [4]; [9] 85% | [4]; at 50.0 µM 77% | [5]; [9] 78% | [5]; at 50.0 µM 76% | [7]; [9] 94%
